Laboratory results: PubChem BioAssay AID1578 (Sanford-Burnham Center for Chemical Genomics, 2009)
The whole screen tested about 290,000 compounds, of which about 3,000 (1%) were called active. The entries come from a sample that favours actives as a whole. Values without a mark were called inactive. No stated cut-off is given here; in the data, active means inhibition mostly above about 36% (no sharp cut-off); inactive means mostly below about 34%.

assay: NOD1 signaling inhibitors, primary screen, cell-based, luminescence, uHTS (AID 1578); settings: NOD1-driven NF-kB luciferase reporter cells, at 4 µM, stronger effect = higher value;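 further: HEK-293T reporter cells stimulated with the NOD1 agonist gamma-tri-DAP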

Going from `CC12CCC(C(=O)O)(c3nc(C#N)c(C#N)nc31)C2(C)C` (stereo not given) to `COc1ccccc1N(C(C)=O)c1nc(C)cc(C)c1C#N`, the inhibition falls from -25.8% to -33.1%.

First: O=C(NCc1ccccn1)c1cccc(NS(=O)(=O)c2cccc(F)c2)c1
Second: O=C(O)c1ccc(NS(=O)(=O)c2cccc(S(=O)(=O)c3ccc(Cl)c(Cl)c3)c2)cc1
The inhibition of the first is higher: -15.2% for the first, -30.6% for the second.

Going from `O=C(CCCn1c(=S)[nH]c2cc3c(cc2c1=O)OCO3)N1CCN(c2ccccc2)CC1` to `O=C(CCCn1c(=S)[nH]c2cc3c(cc2c1=O)OCO3)N1CCN(c2ccc(F)cc2)CC1`, the inhibition falls from -1% to -8.6%.

First: Cc1cccc(N2CCN(C(=O)CCCn3c(=S)[nH]c4cc5c(cc4c3=O)OCO5)CC2)c1C
Second: O=C(CCCCCn1c(=S)[nH]c2ccc(N3CCOCC3)cc2c1=O)NCc1ccccc1
The inhibition of the first is higher: 2.8% for the first, 2.3% for the second.

First: C=CCNC(=O)CN(c1ccc(F)c(Cl)c1)S(C)(=O)=O
Second: CC(=O)N[C@@H](C)C(=O)N1CCN(S(=O)(=O)c2ccc(Cl)cc2)CC1
The inhibition of the first is higher: -17.3% for the first, -26% for the second.

First: O=C(Nc1cccnc1Oc1ccc(Cl)cc1)c1cccc2ccccc12
Second: COc1cccc(NC(=O)Cn2nc(Cc3cccnc3)c3ccccc3c2=O)c1
The inhibition of the first is higher: -9.2% for the first, -18.3% for the second.

Compared with `COc1cc(OC)c(NC2c3ccccc3C(=O)N2c2cc(C)ccn2)cc1Cl` (stereo not given), `COc1ccc(CNCCC(c2ccccc2)c2ccc(OC(C)C)cc2)cc1OC` (stereo not given) is higher in inhibition: -37.7% for the first, -3.1% for the second.

Compared with `Cc1ccc(C)c(NC(=O)CCN2CCCCC2)c1`, `Cc1cccc(-c2nnc(SCC(=O)NC3CC3)n2C)c1` is lower in inhibition: -14.7% for the first, -27.5% for the second.

First: CCO[C@H]1OC(C(=O)O)=C[C@@H](c2ccc3c(c2)OCO3)[C@@H]1CCCO
Second: COc1ccc(NC(=O)c2nnn(CC(=O)Nc3ccc4c(c3)OCO4)c2N)c(OC)c1
The inhibition of the first is higher: -10.4% for the first, -46.4% for the second.

Going from `Cc1ccc2nc(-c3ccccc3)cn2c1` to `Cc1ccc2nc(-c3ccc(O)c(O)c3)cn2c1`, the inhibition falls from 18% to -18.6%.

First: CCOC(=O)c1c(CSc2ccc(C)cc2)oc2ccc(O)cc12
Second: CCOC(=O)c1c(COc2ccccc2)oc2ccc(O)cc12
The inhibition of the first is higher: 30% for the first, 0% for the second.

Going from `CCOC(=O)CC(=O)CSc1nc2ccccc2c(=O)n1-c1ccc(C(=O)N2CCOCC2)cc1` to `O=C(c1ccc(N2CCN(S(=O)(=O)c3ccccc3)CC2)c([N+](=O)[O-])c1)N1CCOCC1`, the inhibition falls from 6.8% to -3.7%.

Going from `Cc1ccc(Cn2nnc3c(=O)[nH]c(C4CCCN(S(=O)(=O)c5ccc(F)cc5)C4)nc32)cc1` (stereo not given) to `Cc1ccc(Nc2ncnc3c2nnn3Cc2ccccc2)cc1`, the inhibition rises from -17.1% to -7.5%.

First: CCN(CC(=O)Nc1ccc(NC(C)=O)cc1)C(=O)C1COc2ccccc2O1 (stereo not given)
Second: O=C(Nc1ccc(NC(=O)c2cccs2)cc1)c1cccs1
The inhibition of the first is higher: -17.6% for the first, -30.2% for the second.

First: CC(CN1CCOCC1)OC(=O)c1ccc(Br)cc1 (stereo not given)
Second: CC(CN1CCOCC1)OC(=O)c1ccccc1 (stereo not given)
The inhibition of the first is lower: -14.8% for the first, -4.8% for the second.

Going from `COc1ccc(Cn2c3nc4ccccc4nc3c3c(=O)n(Cc4ccco4)cnc32)cc1` to `Cc1nc2c(c(=O)n1Cc1ccccc1Cl)c1nc3ccccc3nc1n2Cc1ccco1`, the inhibition falls from 32.5% to 17.8%.

Compared with `O=C(NS(=O)(=O)Nc1ccc(Br)cn1)c1c[nH]c2ccccc12`, `O=C(Nc1ccccc1C(=O)O)c1ccc(Br)c(S(=O)(=O)NCc2ccccc2)c1` is lower in inhibition: 31.1% for the first, -0.6% for the second.

First: CCOc1ccc(S(=O)(=O)N(C)c2ccc(OCC(=O)NCCc3ccc(OC)cc3)cc2)cc1
Second: COc1ccc(OC)c(S(=O)(=O)Nc2ccc(OCC(=O)O)cc2)c1
The inhibition of the first is lower: -14% for the first, 2.7% for the second.

Going from `CN1CCN(S(=O)(=O)c2cccc(C(=O)Nc3sc4c(c3-c3nc5ccccc5[nH]3)CCCC4)c2)CC1` to `COC(=O)c1ccc(N2CCN(S(=O)(=O)c3ccccc3)CC2)c([N+](=O)[O-])c1`, the inhibition falls from -16% to -18.3%.

Going from `O=C(Nc1ccncc1)c1cccs1` to `COC(=O)CSc1nnc(CNC(=O)c2cccs2)n1-c1cccc(C)c1`, the inhibition falls from 37.2% to -22.2%.

Going from `N#C/C(=C\c1cccc([N+](=O)[O-])c1)C(=O)NCC1CCCO1` (stereo not given) to `O=C(CCC(=O)N1CCSc2ccccc21)NCc1cccc(Br)c1`, the inhibition falls from -21% to -27.1%.

Going from `COC(=O)CSc1ncnc2c1cnn2Cc1ccccc1` to `CCOC(=O)CNC(=O)CSc1ncnc2c1cnn2-c1ccccc1`, the inhibition falls from 13.7% to -10.2%.

Going from `COc1ccc(-c2cc(C3CCN(c4cc(Cl)nc(N)n4)CC3)[nH]n2)cc1` to `Nc1nc(Cl)cc(N2CCC(c3cc(-c4ccc(Cl)cc4Cl)n[nH]3)CC2)n1`, the inhibition rises from 25.9% to 34.5%.

First: COC(=O)c1cc(C(=O)c2ccccc2)n2c(=O)/c(=C\N(C)C)sc12
Second: Cc1cc(C)c2c(N)c(C(=O)c3ccccc3)oc2n1
The inhibition of the first is lower: -11.3% for the first, 2% for the second.

First: O=C(CCC(=O)Nc1ccccc1Cl)NNC(=S)Nc1ccccc1C(F)(F)F
Second: O=C(NNC(=S)Nc1ccccc1C(F)(F)F)C1CC1
The inhibition of the first is lower: -30.7% for the first, -0.9% for the second.

First: Cc1ccc(C(=O)c2oc3nc(C)cc(C)c3c2N)cc1
Second: CCOC(=O)c1c(CSc2ccc(C)cc2)n(C)c2cc(Br)c(O)c(CN(C)C)c12
The inhibition of the first is higher: -6.8% for the first, -29.9% for the second.

Going from `CCOC(=O)c1c(C)[nH]c(C(=O)COC(=O)c2ccccn2)c1C` to `Cc1ccc2[nH]c(=O)c3cc(C(=O)NC(C)C)sc3c2c1`, the inhibition falls from 1% to -4.6%.

Going from `CC(C)n1c(CN(C)c2ccccc2)nc2ccccc21` to `CCCn1c(/C=C/c2ccccc2)nc2ccccc21`, the inhibition falls from -18.1% to -41.4%.

Going from `COc1ccc(NC(C)=O)cc1S(=O)(=O)NC(Cc1ccccc1)C(=O)O` (stereo not given) to `COc1ccc(C(CCN(Cc2ccc(OC)c(OC)c2)C(C)=O)c2ccccc2)cc1` (stereo not given), the inhibition rises from -2.4% to 14.5%.

Going from `C=CCN=C(NC#N)SCC(=O)NC(C)(C)C` to `CC(C)(C)c1ccc(OCCNC(=S)NC(=O)c2cccnc2)cc1`, the inhibition falls from 1.5% to -17.1%.

Going from `Cn1c(SCC(=O)NC2CCCCC2)nnc1-c1ccc(N)cc1` to `CCn1ccnc1[C@@H]1C[C@H]2CN(c3ccccc3OC)C(=O)[C@]23CCCN13`, the inhibition falls from -10.1% to -22.3%.

First: C=C(C)Cn1c(NCCC)nc2c1c(=O)n(C)c(=O)n2C
Second: COc1ccc(C(CCN(Cc2ccc(OC)c(OC)c2)C(C)=O)C(C)C)cc1 (stereo not given)
The inhibition of the first is lower: -26.6% for the first, -0.7% for the second.

Compared with `CC(CCc1ccccc1)NC(=O)CN1CCSc2ccccc21` (stereo not given), `Cn1c(/C=C/c2ccccc2)nc2ccccc2c1=O` is lower in inhibition: 8% for the first, -12.9% for the second.

Compared with `CC(C)(C)C1CCC(=O)N(CCSc2ccccc2)CC1` (stereo not given), `COc1ccc(/C=N/NC(=O)CCn2nnc3ccccc32)cc1` is higher in inhibition: -65% for the first, -3.7% for the second.

Compared with `Cc1[nH]c(=S)[nH]c(=O)c1CCCO`, `CC1=C(C)C(=O)C(CCCCC#CCCCC#CCO)=C(C)C1=O` is higher in inhibition: -25.6% for the first, -6.7% for the second.

First: COc1ccc(CNCCC(c2ccc(OC(C)C)cc2)c2ccccc2OC)cc1OC (stereo not given)
Second: COc1ccc(/C=C/c2nc3ccccc3n2Cc2ccccc2OC)cc1
The inhibition of the first is lower: -0.9% for the first, 5.5% for the second.

Compared with `COc1cc2c(cc1OC)CN(CC(=O)Nc1ccc(C)c(S(=O)(=O)N3CCOCC3)c1)CC2`, `CCN1CCN(C(c2cccs2)C(C)NC(=O)C(=O)N2CCCCC2)CC1` (stereo not given) is lower in inhibition: -14.6% for the first, -23.8% for the second.

Going from `C=CCn1c(/N=C/c2ccc(OC)cc2)nc2ccccc21` to `COc1ccc(Cn2c(/C=C/c3ccccc3)nc3ccccc32)cc1`, the inhibition falls from -6.3% to -65.7%.

Going from `O=C(OCC(=O)C12CC3CC(CC(C3)C1)C2)c1cnccn1` to `COc1ccc(-c2cc3nc[nH]c(=O)c3s2)cc1`, the inhibition rises from -23.7% to -1.7%.

Molecule `O=c1[nH]cnc2cc(-c3ccc(Br)cc3)sc12` has an inhibition of -63.3%.

With `Cc1ccc(-c2cn3cc(C)ccc3n2)cc1` the inhibition was 92.4% (active).
For `CCOC(=O)c1c(CSc2ccccc2)oc2ccc(O)cc12`, the inhibition was 98.6% (active).
With `CC(CN1CCOCC1)OC(=O)c1ccc(C(C)(C)C)cc1` (stereo not given) the inhibition was 68.1% (active).
With `COc1ccc(Cn2c3nc4ccccc4nc3c3c(=O)n(Cc4ccco4)c(C)nc32)cc1` the inhibition was 110% (active).
In the case of `O=C(Nc1nonc1NC(=O)c1cccs1)c1cccs1`, the inhibition was 58.9% (active).
In the case of `CCOC(=O)CNC(=O)CSc1ncnc2c1cnn2Cc1ccccc1`, the inhibition was 55.8% (active).
In the case of `COc1ccc(OC)c(-c2cc(C3CCN(c4cc(Cl)nc(N)n4)CC3)[nH]n2)c1`, the inhibition was 56.3% (active).
With `N#CCC(=O)NNC(=S)Nc1ccccc1C(F)(F)F` the inhibition was 42.8% (active).
With `Cc1cc(C)c2c(N)c(C(=O)c3ccc(Br)cc3)oc2n1` the inhibition was 68.7% (active).
With `Cn1c(SCC(=O)NC2CCCCC2)nnc1-c1cccc(N)c1` the inhibition was 46.1% (active).
For `COC1=C(OC)C(=O)C(CCCCCCCCCCO)=C(C)C1=O`, the inhibition was 87.7% (active).
With `COc1ccc(C(CCN(Cc2ccc(OC)c(OC)c2)C(=O)CCl)c2ccccc2)cc1` (stereo not given) the inhibition was 82.9% (active).
In the case of `Cn1c(/C=C/c2ccccc2)nc2ccccc21`, the inhibition was 48.9% (active).
In the case of `COc1ccc(/C=C/c2nc3ccccc3n2C)cc1`, the inhibition was 74.4% (active).
For `COc1ccc(/C=N\n2nnc3ccccc32)cc1`, the inhibition was 42% (active).
With `O=c1[nH]c(CCl)nc2cc(-c3ccc(Cl)cc3)sc12` the inhibition was 92.6% (active).
